Source: the supplement of paper PMC4466140

What was measured:
Experiment in all cases: SPOT peptide array binding signal intensity (averaged, normalized) (arbitrary units (background-subtracted, floor 0; scale differs between SH3 domains)); higher = stronger binding of the SH3 domain to the peptide
[1] = target: AgAbp1
Summary of the method: (§1)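 Detection of bound protein relied on anti-GST antibody, an HRP anti-mouse secondary and luminol, with imaging and quantification in Genespotter. The bound protein was GST-fused SH3 domains from four yeast species, incubated at 10 μg/ml overnight at 4°C in TBS-based blocking buffer on cellulose membranes carrying synthetic 15-mer peptides with cysteines replaced by serines. Binding signal is normalized, background-subtracted spot intensity averaged over replicates, in arbitrary units that differ between domains.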

[2] = target: AgBbc1
Summary of the method: as §1

[3] = target: AgBem1-D1
Summary of the method: as §1

[4] = target: AgBzz1-D1
Summary of the method: as §1

[5] = target: AgBzz1-D2
Summary of the method: as §1

[6] = target: AgCyk3
Summary of the method: as §1

[7] = target: AgFus1
Summary of the method: as §1

[8] = target: AgHof1
Summary of the method: as §1

[9] = target: AgHse1
Summary of the method: as §1

[10] = target: AgLsb1
Summary of the method: as §1

[11] = target: AgLsb4
Summary of the method: as §1

[12] = target: AgMyo5
Summary of the method: as §1

[13] = target: AgNbp2
Summary of the method: as §1

[14] = target: AgRvs167
Summary of the method: as §1

[15] = target: AgSho1
Summary of the method: as §1

[16] = target: AgSla1-D1-D2
Summary of the method: as §1

[17] = target: AgSla1-D3
Summary of the method: as §1

[18] = target: CaAbp1-D1
Summary of the method: as §1

[19] = target: CaAbp1-D2
Summary of the method: as §1

[20] = target: CaBbc1
Summary of the method: as §1

[21] = target: CaBem1-D1
Summary of the method: as §1

[22] = target: CaBzz1-D1
Summary of the method: as §1

[23] = target: CaBzz1-D2
Summary of the method: as §1

[24] = target: CaCyk3
Summary of the method: as §1

[25] = target: CaFus1
Summary of the method: as §1

[26] = target: CaHof1
Summary of the method: as §1

[27] = target: CaHse1
Summary of the method: as §1

[28] = target: CaLsb1
Summary of the method: as §1

[29] = target: CaLsb4
Summary of the method: as §1

[30] = target: CaMyo5
Summary of the method: as §1

[31] = target: CaNbp2
Summary of the method: as §1

[32] = target: CaRvs167
Summary of the method: as §1

[33] = target: CaRvs167-3
Summary of the method: as §1

[34] = target: CaSho1
Summary of the method: as §1

[35] = target: CaSla1-D1-D2
Summary of the method: as §1

[36] = target: CaSla1-D3
Summary of the method: as §1

[37] = target: ScAbp1
Summary of the method: as §1

[38] = target: ScBbc1
Summary of the method: as §1

[39] = target: ScBem1-D1
Summary of the method: as §1

[40] = target: ScBzz1-D1
Summary of the method: as §1

[41] = target: ScBzz1-D2
Summary of the method: as §1

[42] = target: ScCyk3
Summary of the method: as §1

[43] = target: ScFus1
Summary of the method: as §1

[44] = target: ScHof1
Summary of the method: as §1

[45] = target: ScHse1
Summary of the method: as §1

[46] = target: ScLsb1
Summary of the method: as §1

[47] = target: ScLsb2
Summary of the method: as §1

[48] = target: ScLsb3
Summary of the method: as §1

[49] = target: ScLsb4
Summary of the method: as §1

[50] = target: ScMyo3
Summary of the method: as §1

[51] = target: ScMyo5
Summary of the method: as §1

[52] = target: ScNbp2
Summary of the method: as §1

[53] = target: ScPex13
Summary of the method: as §1

[54] = target: ScRvs167
Summary of the method: as §1

[55] = target: ScSho1
Summary of the method: as §1

[56] = target: ScSla1-D1-D2
Summary of the method: as §1

[57] = target: ScSla1-D3
Summary of the method: as §1

[58] = target: SpAbp1-D1
Summary of the method: as §1

[59] = target: SpBbc1
Summary of the method: as §1

[60] = target: SpBzz1-D1
Summary of the method: as §1

[61] = target: SpBzz1-D2
Summary of the method: as §1

[62] = target: SpCyk3
Summary of the method: as §1

[63] = target: SpHof1
Summary of the method: as §1

[64] = target: SpHof1-2
Summary of the method: as §1

[65] = target: SpHof1-3
Summary of the method: as §1

[66] = target: SpHse1
Summary of the method: as §1

[67] = target: SpLsb1
Summary of the method: as §1

[68] = target: SpLsb4
Summary of the method: as §1

[69] = target: SpMyo1
Summary of the method: as §1

[70] = target: SpNbp2
Summary of the method: as §1

[71] = target: SpPex13
Summary of the method: as §1

[72] = target: SpRvs167
Summary of the method: as §1

[73] = target: SpSla1-D1-D2
Summary of the method: as §1

[74] = target: SpSla1-D3
Summary of the method: as §1

SSTPTTPERPKRKSG
SPOT peptide array binding signal intensity [1]: 128 | SPOT peptide array binding signal intensity [2]: 2110 | SPOT peptide array binding signal intensity [3]: ≤ 0 | SPOT peptide array binding signal intensity [4]: 36.5 | SPOT peptide array binding signal intensity [5]: 21 | SPOT peptide array binding signal intensity [6]: 2 | SPOT peptide array binding signal intensity [7]: ≤ 0 | SPOT peptide array binding signal intensity [8]: ≤ 0 | SPOT peptide array binding signal intensity [9]: ≤ 0 | SPOT peptide array binding signal intensity [10]: 1 | SPOT peptide array binding signal intensity [11]: 602 | SPOT peptide array binding signal intensity [12]: ≤ 0 | SPOT peptide array binding signal intensity [13]: ≤ 0 | SPOT peptide array binding signal intensity [14]: 18.3 | SPOT peptide array binding signal intensity [15]: ≤ 0 | SPOT peptide array binding signal intensity [16]: ≤ 0 | SPOT peptide array binding signal intensity [17]: 1.25 | SPOT peptide array binding signal intensity [18]: 514 | SPOT peptide array binding signal intensity [19]: 1000 | SPOT peptide array binding signal intensity [20]: 2820 | SPOT peptide array binding signal intensity [21]: 8 | SPOT peptide array binding signal intensity [22]: 63.5 | SPOT peptide array binding signal intensity [23]: 36.2 | SPOT peptide array binding signal intensity [24]: 166 | SPOT peptide array binding signal intensity [25]: 48.5 | SPOT peptide array binding signal intensity [26]: 0.5 | SPOT peptide array binding signal intensity [27]: ≤ 0 | SPOT peptide array binding signal intensity [28]: ≤ 0 | SPOT peptide array binding signal intensity [29]: 7900 | SPOT peptide array binding signal intensity [30]: 0.25 | SPOT peptide array binding signal intensity [31]: 28.5 | SPOT peptide array binding signal intensity [32]: 110 | SPOT peptide array binding signal intensity [33]: ≤ 0 | SPOT peptide array binding signal intensity [34]: 9.5 | SPOT peptide array binding signal intensity [35]: 480 | SPOT peptide array binding signal intensity [36]: ≤ 0 | SPOT peptide array binding signal intensity [37]: 66 | SPOT peptide array binding signal intensity [38]: 2030 | SPOT peptide array binding signal intensity [39]: 3 | SPOT peptide array binding signal intensity [40]: 15 | SPOT peptide array binding signal intensity [41]: 7.5 | SPOT peptide array binding signal intensity [42]: ≤ 0 | SPOT peptide array binding signal intensity [43]: ≤ 0 | SPOT peptide array binding signal intensity [44]: ≤ 0 | SPOT peptide array binding signal intensity [45]: 33.5 | SPOT peptide array binding signal intensity [46]: 260 | SPOT peptide array binding signal intensity [47]: 1 | SPOT peptide array binding signal intensity [48]: 5780 | SPOT peptide array binding signal intensity [49]: 836 | SPOT peptide array binding signal intensity [50]: ≤ 0 | SPOT peptide array binding signal intensity [51]: ≤ 0 | SPOT peptide array binding signal intensity [52]: ≤ 0 | SPOT peptide array binding signal intensity [53]: 78.2 | SPOT peptide array binding signal intensity [54]: 902 | SPOT peptide array binding signal intensity [55]: ≤ 0 | SPOT peptide array binding signal intensity [56]: 290 | SPOT peptide array binding signal intensity [57]: 15 | SPOT peptide array binding signal intensity [58]: 85 | SPOT peptide array binding signal intensity [59]: 22.2 | SPOT peptide array binding signal intensity [60]: 64 | SPOT peptide array binding signal intensity [61]: ≤ 0 | SPOT peptide array binding signal intensity [62]: ≤ 0 | SPOT peptide array binding signal intensity [63]: 2.5 | SPOT peptide array binding signal intensity [64]: 2 | SPOT peptide array binding signal intensity [65]: 177 | SPOT peptide array binding signal intensity [66]: 11 | SPOT peptide array binding signal intensity [67]: 1030 | SPOT peptide array binding signal intensity [68]: 8450 | SPOT peptide array binding signal intensity [69]: ≤ 0 | SPOT peptide array binding signal intensity [70]: ≤ 0 | SPOT peptide array binding signal intensity [71]: ≤ 0 | SPOT peptide array binding signal intensity [72]: 450 | SPOT peptide array binding signal intensity [73]: 8 | SPOT peptide array binding signal intensity [74]: ≤ 0

RSVKRPRRAPRPVVS
SPOT peptide array binding signal intensity [1]: 124 | SPOT peptide array binding signal intensity [2]: 434 | SPOT peptide array binding signal intensity [3]: 116 | SPOT peptide array binding signal intensity [4]: 54.5 | SPOT peptide array binding signal intensity [5]: 19 | SPOT peptide array binding signal intensity [6]: 2 | SPOT peptide array binding signal intensity [7]: 372 | SPOT peptide array binding signal intensity [8]: 49 | SPOT peptide array binding signal intensity [9]: 592 | SPOT peptide array binding signal intensity [10]: 4.5 | SPOT peptide array binding signal intensity [11]: 150 | SPOT peptide array binding signal intensity [12]: 1.25 | SPOT peptide array binding signal intensity [13]: 908 | SPOT peptide array binding signal intensity [14]: 2.17 | SPOT peptide array binding signal intensity [15]: 5 | SPOT peptide array binding signal intensity [16]: 15 | SPOT peptide array binding signal intensity [17]: 6.25 | SPOT peptide array binding signal intensity [18]: 586 | SPOT peptide array binding signal intensity [19]: 430 | SPOT peptide array binding signal intensity [20]: 663 | SPOT peptide array binding signal intensity [21]: 140 | SPOT peptide array binding signal intensity [22]: 108 | SPOT peptide array binding signal intensity [23]: 165 | SPOT peptide array binding signal intensity [24]: 106 | SPOT peptide array binding signal intensity [25]: 208 | SPOT peptide array binding signal intensity [26]: 2 | SPOT peptide array binding signal intensity [27]: 47.5 | SPOT peptide array binding signal intensity [28]: 0.75 | SPOT peptide array binding signal intensity [29]: 1720 | SPOT peptide array binding signal intensity [30]: 2
